In PubChem BioAssay (Tox21):
The source made the active and inactive calls. The call rests on the fitted dose curve; in most records, active means well fitted curve in the direction sought with a large enough effect in the repeat runs; inconclusive means weak or mixed curves; inactive means flat fitted curve, though single readings scatter.

test: qHTS assay to test for compound auto fluorescence at 590 nm (red) in HEK293 cell free culture (AID 720683); details: cell-free medium autofluorescence, Ex540/Em590 red; series mostly up to 91.3 µM
Description: U.S. Tox21 Program National Center for Advancing Translational Sciences [NCATS] NIH Chemical Genomics Center [NCGC] U.S. Environmental Protection Agency [EPA] National Institutes of Environmental Health Sciences [NIEHS] National Toxicology Program [NTP] U.S. Food and Drug Administration [FDA] Tox21 Assay Overview: Compound auto fluorescence often interferes with screening of the compound library against various biological targets and signaling pathways. Some of these compounds may have fluorophoric properties. Such properties may interfere with the assay outputs resulting in false positives and/or negatives. To decrease such complications and ensure the compound activities are relevant in terms of biological response, the Tox21 10K compound library was screened for auto fluorescence. From the fluorophores used as reporter signals in our screening assays, the auto fluorescence equivalencies of compounds against three fluorophores have been evaluated: Triamterene, Fluorescein and Rose Bengal sodium for blue, green and red fluorescence, respectively. The fluorescence intensities were measured using Excitation/Emission wavelengths at 405/460nm, 485/535nm and 540/590nm for blue, green and red labels, respectively. This assay includes the red fluorescence data.
Tox21 Assay Protocol Summary: 5 uL of culture medium (DMEM containing 10% FBS) per well was dispensed into black wall/clear bottom 1536-well plates using a Multidrop Combi Dispenser (ThermoFisher Scientific, Waltham, MA). After 23 nL compound or DMSO vehicle was transferred into assay plate by a pintool work station (Kalypsys, San Diego, CA), fluorescence intensities in the assay plates were measured by an Envision (PerkinElmer, Shelton, CT) plate reader using three labels for measuring blue, green and red fluorescence at […] 460, 535 and 590nm respectively.

| Structure (SMILES) | outcome |
| --- | --- |
| CCN(CC)N=O | inactive |
| C=CCN(CC=C)C(=O)C(Cl)Cl | inactive |
| CC(C)Oc1cc(-n2nc(C(C)(C)C)oc2=O)c(Cl)cc1Cl | inactive |
| CC(C)c1ccc(CO)cc1 | inactive |
| COc1ccc(C(CN(C)C)C2(O)CCCCC2)cc1 (stereo not given) | inactive |
| O=[N+]([O-])c1ccc(O)c([N+](=O)[O-])c1 | inactive |
| O=[N+]([O-])c1c(Cl)c(Cl)c(Cl)c(Cl)c1Cl | inactive |
| Nc1ccncc1 | inactive |
| CCOC(=S)S | inactive |
| c1ccc(NNc2ccccc2)cc1 | inactive |
| O=c1oc2ccccc2c(O)c1C(CC(O)c1ccc(-c2ccc(Br)cc2)cc1)c1ccccc1 (stereo not given) | inactive |
| CC(C)C(=O)OCC(C)(C)C(OC(=O)C(C)C)C(C)C (stereo not given) | inactive |
| O=C(Nc1ccc(Br)cc1)c1cc(Br)cc(Br)c1O | inactive |
| CCC(=O)O[C@H]1CC[C@H]2[C@@H]3CCC4=CC(=O)CC[C@]4(C)[C@H]3CC[C@]12C | inactive |
| NNC(N)=S | inactive |
| CN(C)c1ccc(C(=O)c2ccc(N(C)C)cc2)cc1 | inactive |
| Cc1ccc2c(c1N)C(=O)c1ccccc1C2=O | inactive |
| C=C(C)C(=O)OCC1CO1 (stereo not given) | inactive |
| c1ccc(N=Nc2ccccc2)cc1 | inactive |
| Nc1ccc(Cl)c(Cl)c1 | inactive |

| Structure (SMILES) | outcome |
| --- | --- |
| COC(=O)c1sccc1S(=O)(=O)NC(=O)Nc1nc(C)nc(OC)n1 | inactive |
| N#Cc1cc(Br)c(O)c(Br)c1 | inactive |
| O=C1C=CC(=O)C=C1 | inactive |
| Cc1cc(C)cc(C)c1 | inactive |
| COc1ccc(C=O)cc1 | inactive |
| COP(=S)(OC)Oc1ccc([N+](=O)[O-])cc1 | inactive |
| CCCCCCCCCCCOC(=O)c1ccccc1C(=O)OCCCCCCCCCCC | inactive |
| CC(C)NC(C)C | inactive |
| CCCCC(CC)COC(=O)c1ccc(C(=O)OCC(CC)CCCC)c(C(=O)OCC(CC)CCCC)c1 (stereo not given) | inactive |
| COP(=S)(OC)Oc1cc(Cl)c(Cl)cc1Cl | inactive |
| CCCCN(CC)c1c([N+](=O)[O-])cc(C(F)(F)F)cc1[N+](=O)[O-] | inactive |
| CN(C)C(=O)Nc1ccc(Cl)cc1 | inactive |
| Cc1ccc(N)c(N)c1 | inactive |
| CC(C)(OOC(C)(C)c1ccccc1)c1ccccc1 | inactive |
| CC(C)(C)c1ccccc1O | inactive |
| O=C(NC(=O)c1c(F)cccc1F)Nc1ccc(Cl)cc1 | inactive |
| CCC(C)c1cc([N+](=O)[O-])cc([N+](=O)[O-])c1O (stereo not given) | inactive |
| O=[N+]([O-])c1cccc2ccccc12 | inactive |
| C=CCc1ccc(OC)cc1 | inactive |
| C#C[C@]1(O)CC[C@H]2[C@@H]3CCC4=CC(=O)CC[C@]4(C)[C@H]3CC[C@@]21C | inactive |
